We go through 27 molecules from PubChem BioAssay (Tox21).

Where “and” joins values, the source holds several entries; their conditions need not be identical. Equal entries are not always repeated. Records with an inconclusive call do not appear. Where a structure was tested more than once in an assay, its records may differ in their call. Calls of active or inactive are those of the source. Unless noted, calls follow the shape of the dose curve; as a rule, active = well fitted curve in the direction sought with a large enough effect in the repeat runs; inconclusive = weak or mixed curves; inactive = no such curve, though single readings can be large; an effect the other way counts as inactive or inconclusive.

The target of assay [1] is Luciferin 4-monooxygenase (Photinus pyralis) (UniProt P08659). Nature of the assay: qHTS assay to identify small molecule inhibitors of firefly luciferase (AID 1224835). Also: nearly all actives have a fitted effect of over 25% in size. Also: potency is read from the fitted curve at half-maximal effect. A digest of the protocol:
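Inhibition of purified Photinus luciferase is measured by luminescence. Substrate levels (D-luciferin, ATP) sit at their KM values. Each compound is tested in a concentration series.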
In general terms: Quantitative high-throughput screening tests each substance at several concentrations.

A short description of assay [2]: qHTS assay to identify small molecule agonists of the constitutive androstane receptor (CAR) signaling pathway - cell viability counter screen (AID 1224836). Also: nearly all actives have a fitted effect of over 45% in size. Also: potency is read from the fitted curve at half-maximal effect. The method, boiled down:
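Double-stable HepG2 hepatoma cells (hCAR plus CYP2B6-2.2kb) are treated for 23 h at 37 C with test compounds in 15-point concentration series. PK11195 at 0.75 uM final is co-added. Cell viability is quantified by CellTiter-Fluor.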

The target of assay [3] is Nuclear receptor subfamily 1 group I member 3 (Homo sapiens) (UniProt Q14994). Nature of the assay: qHTS assay to identify small molecule antagonists of the constitutive androstane receptor (CAR) signaling pathway (AID 1224838).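 Also: HepG2 cells stably expressing hCAR with CYP2B6 luciferase reporter stimulated by CITCO; nearly all actives have a fitted effect of over 40% in size.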 Also: potency is read from the fitted curve at half-maximal effect. The method, boiled down:
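Luminescence from a CYP2B6-2.2kb promoter reporter in hCAR-expressing HepG2 cells reflects CAR signaling. Cells received compounds at 15 concentrations and 50 nM CITCO (final), then incubated 24 h at 37 C/5% CO2.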

Assay [4] has the same target. The assay can be described thus: qHTS assay to identify small molecule agonists of the constitutive androstane receptor (CAR) signaling pathway (AID 1224839). Also: nearly all actives have a fitted effect of over 15% in size. Also: potency is read from the fitted curve at half-maximal effect.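 As to activation: HepG2 cells stably carrying human CAR and a CYP2B6 luciferase reporter; series mostly up to about 92 µM.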 The method, boiled down: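 Readout: firefly luciferase luminescence via ONE-Glo. System: HepG2 double-stable for hCAR and CYP2B6-2.2kb. Conditions: 15-point compound titration, PK11195 at 0.75 uM final, 24 h incubation.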

A short description of assay [5]: qHTS assay to identify small molecule antagonists of the estrogen related receptor signaling pathway with the pleiotropic PPARgamma coactivator (PGC) from Tox21 10K library - cell viability counter screen (AID 1224840; active = well fitted cell-killing curve with a large enough effect in the repeat runs, not every such curve was filed as active; also: nearly all actives have a fitted effect of over 40% in size; also: potency is read from the fitted curve at half-maximal effect). A digest of the protocol:
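Cell viability is measured by CellTiter-Fluor fluorescence in PGC/ERR cells that receive compounds after a 6-hour attachment period and are then incubated 17.5 hours at 37 C.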

Assay [6] can be described thus: qHTS assay to identify small molecule agonists of the estrogen related receptor signaling pathway with the pleiotropic PPARgamma coactivator (PGC) from Tox21 10K library (AID 1224842). Also: nearly all actives have a fitted effect of over 15% in size. The method, boiled down: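 Luminescence from One-Glo (30 min, room temperature) measured after PGC/ERR cells had 18 h at 37 C with pinned compound (23 nL in DMSO). Cells had been seeded at 2,000 per well and pre-incubated 6 h.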

Assay [7] has as its target Thyrotropin receptor (Homo sapiens) (UniProt P16473). Nature of the assay: qHTS assay to identify small molecule agonists of the thyroid stimulating hormone receptor (TSHR) signaling pathway (AID 1224843; calls by dose curve; also: nearly all actives have a fitted effect of over 45% in size; also: potency is read from the fitted curve at half-maximal effect). A digest of the protocol: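 Agonist activity read as cAMP rise via d2/cryptate HTRF competition, 1 h room-temperature detection, in HEK293 cells expressing TSHR. Fifteen-point titrations, each run in triplicate, with a 30 min room-temperature incubation beforehand.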

A short description of assay [8]: qHTS assay to identify small molecule agonists of the hypoxia (HIF-1) signaling pathway - cell viability counter screen (AID 1224844; calls by dose curve; also: nearly all actives have a fitted effect of over 50% in size; also: potency is read from the fitted curve at half-maximal effect). A digest of the protocol: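 Viability counter screen: HRE-bla ME-180 cells plated 5 hrs before compound addition, treated 17 hrs at 37C and 5% CO2, then CellTiter-Glo added after the FRET reporter read; luminescence after 30 min.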

Assay [9] can be described thus: qHTS assay to identify small molecule antagonists of the constitutive androstane receptor (CAR) signaling pathway - cell viability counter screen (AID 1224837). Also: series mostly up to about 92 µM; nearly all actives have a fitted effect of over 45% in size. A digest of the protocol:
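Cells are seeded, rested 4 hr at 37 C/5% CO2, dosed with compound (15-point series) and 50 nM CITCO, incubated a further 23 hr, and then CellTiter-Fluor reagent is added before fluorescence is read. The line is HepG2 with stable hCAR and CYP2B6-2.2kb.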
% is scaled to controls: 0 for no effect and ±100 for the full control effect.

Chain of Luciferin 4-monooxygenase (Photinus pyralis) (P08659 whole entry, looked up): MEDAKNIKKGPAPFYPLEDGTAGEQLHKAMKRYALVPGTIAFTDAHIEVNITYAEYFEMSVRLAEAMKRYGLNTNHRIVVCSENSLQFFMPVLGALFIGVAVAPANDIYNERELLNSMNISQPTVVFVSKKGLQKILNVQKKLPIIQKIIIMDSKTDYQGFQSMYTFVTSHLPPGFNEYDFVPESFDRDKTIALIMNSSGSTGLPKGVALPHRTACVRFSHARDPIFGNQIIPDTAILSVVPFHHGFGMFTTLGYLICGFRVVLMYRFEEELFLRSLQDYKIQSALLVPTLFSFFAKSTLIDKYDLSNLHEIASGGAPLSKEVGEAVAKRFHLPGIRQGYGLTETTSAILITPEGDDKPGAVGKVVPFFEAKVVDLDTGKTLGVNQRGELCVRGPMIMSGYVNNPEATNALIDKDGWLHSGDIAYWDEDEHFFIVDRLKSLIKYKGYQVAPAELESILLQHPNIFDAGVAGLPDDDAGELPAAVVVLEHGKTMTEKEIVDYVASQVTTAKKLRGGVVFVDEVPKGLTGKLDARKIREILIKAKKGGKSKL
Chain of Thyrotropin receptor (Homo sapiens) (P16473 whole entry, looked up): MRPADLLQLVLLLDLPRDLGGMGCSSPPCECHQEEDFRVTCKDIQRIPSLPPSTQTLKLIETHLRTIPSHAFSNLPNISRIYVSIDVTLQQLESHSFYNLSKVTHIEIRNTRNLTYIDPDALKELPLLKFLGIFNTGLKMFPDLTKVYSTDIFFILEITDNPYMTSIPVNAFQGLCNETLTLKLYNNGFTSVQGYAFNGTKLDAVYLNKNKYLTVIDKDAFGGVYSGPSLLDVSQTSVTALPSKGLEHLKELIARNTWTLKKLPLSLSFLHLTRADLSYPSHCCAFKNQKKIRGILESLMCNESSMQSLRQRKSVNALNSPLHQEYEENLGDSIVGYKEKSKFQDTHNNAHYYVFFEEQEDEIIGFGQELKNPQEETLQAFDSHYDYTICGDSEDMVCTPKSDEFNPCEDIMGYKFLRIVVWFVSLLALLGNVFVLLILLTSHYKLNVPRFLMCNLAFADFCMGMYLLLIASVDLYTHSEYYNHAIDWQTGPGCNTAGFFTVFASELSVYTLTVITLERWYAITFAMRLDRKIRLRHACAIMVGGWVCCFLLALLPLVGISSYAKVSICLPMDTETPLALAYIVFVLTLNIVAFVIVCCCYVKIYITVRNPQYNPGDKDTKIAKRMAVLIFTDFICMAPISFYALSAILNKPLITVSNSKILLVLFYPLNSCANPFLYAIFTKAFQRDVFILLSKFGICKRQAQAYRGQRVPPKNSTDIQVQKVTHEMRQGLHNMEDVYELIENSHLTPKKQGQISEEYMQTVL
Chain of Nuclear receptor subfamily 1 group I member 3 (Homo sapiens) (Q14994 whole entry, looked up): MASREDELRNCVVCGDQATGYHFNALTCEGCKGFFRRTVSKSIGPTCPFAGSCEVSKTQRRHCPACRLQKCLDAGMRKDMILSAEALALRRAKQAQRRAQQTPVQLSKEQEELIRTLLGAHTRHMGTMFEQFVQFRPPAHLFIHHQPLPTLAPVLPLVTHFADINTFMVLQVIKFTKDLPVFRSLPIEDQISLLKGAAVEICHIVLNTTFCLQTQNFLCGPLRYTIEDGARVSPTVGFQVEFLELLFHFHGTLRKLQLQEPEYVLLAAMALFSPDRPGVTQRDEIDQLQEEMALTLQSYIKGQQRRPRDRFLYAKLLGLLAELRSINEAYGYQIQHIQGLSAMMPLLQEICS

Turning to `CC(C)C(=O)Nc1ccc([N+](=O)[O-])c(C(F)(F)F)c1`, the Potency entry in assay [1], in [2], in assay [3], in assay [4], in [5] and in [6] was “inactive” each time. Moreover, the Potency result in [7] and in assay [8] was “inactive” throughout.

As to `Nc1ccc2c(c1)CN1C(=O)c3ccccc3C1=N2`, the Potency is 0.213 µM (active) in [1] and 0.184 µM (active) in assay [4]. Also, the activity, negative = inhibition in assay [3] was -44.6% [at 19 µM] (inactive). The activation in assay [7] was -0.704% [at 19 µM] (inactive).

On to `O=c1[nH]cc(F)c(=O)[nH]1`, for which the Potency in [1] is 41.5 µM (active) and inactive; in [5] it was 44.9 µM (active) and inactive; in [8], 10.1 µM (active) and inactive. Further, the Potency result in [7] was “inactive”.

As for `CCCCCCc1ccc(O)cc1O`, the Potency result in assay [1], in [2], in assay [3], in [4], in assay [5] and in assay [6] was “inactive” each time. For the same molecule, the Potency entry in assay [7] and in assay [8] was “inactive” throughout.

Regarding `CNNCc1ccc(C(=O)NC(C)C)cc1`, the Potency entry in assay [2], in [3], in assay [5], in [7] and in assay [8] was “inactive” in each case.

As for `Nc1ccc(O)c([N+](=O)[O-])c1`, the Potency was 79.6 µM (active) in [1] and 12.2 µM (active) in [3]. Further, in [8], the Potency entry is “inactive”.

Turning to `CC/C(=C(\c1ccccc1)c1ccc(OCCN(C)C)cc1)c1ccccc1`, the Potency entry in assay [7] is “inactive”. Further, in assay [8], the Potency is 24.8 µM (active) [middle of 4 runs].

For the molecule `C/C=C/C=C/C(=O)O`, the Potency result in assay [2], in assay [3], in assay [4], in assay [5], in assay [7] and in assay [8] was “inactive” throughout.

In the case of `COc1ccc2c(c1)c(CC(=O)O)c(C)n2C(=O)c1ccc(Cl)cc1`, the Potency entry in [1], in [2], in [3], in assay [4], in [5] and in assay [6] was “inactive” each time. Further, the Potency result in assay [7] and in assay [8] was “inactive” each time.

For `Oc1ccccc1`, the Potency entry in assay [2], in assay [9], in [3], in assay [4], in assay [5] and in [7] was “inactive” throughout. Moreover, the Potency entry in [8] was “inactive”.

Regarding `CCN(CC)C(=O)c1cccc(C)c1`, the Potency entry in assay [1], in assay [2], in assay [5], in [6], in assay [7] and in [8] was “inactive” each time.

Take `CCCCCCCCCCCC[N+](C)(C)Cc1ccccc1`: the Potency result in assay [1] and in assay [4] was “inactive” each time. Besides, the Potency is 47.6 µM (active) and 59.2 µM (active) and 29.8 µM (active) in assay [2]; 83.6 µM (active) and 29.8 µM (active) in [3]; 60 µM (active) and 41.9 µM (active) in [5]; 30 µM (active) and 37.4 µM (active) in assay [7]; 53.9 µM (active) in assay [8].

As to `Cc1ccc(S(=O)(=O)O)cc1`, the Potency entry in [2], in [5] and in assay [8] was “inactive” in each case.

Turning to `NC(=O)n1c(O)c(C(=O)c2cccs2)c2cc(Cl)ccc21`, the Potency was 30.9 µM (active) in assay [1] and 13.3 µM (active) in assay [4]. Besides, the Potency result in assay [3], in [7] and in assay [8] was “inactive” in each case.

`Cc1cc(C)nc(NS(=O)(=O)c2ccc(N)cc2)n1`: the Potency entry in [1], in assay [2], in assay [3], in assay [4], in [5] and in assay [7] was “inactive” throughout. The Potency result in assay [8] was “inactive”.

In the case of `C1=CC2C3C=CC(C3)C2C1` (stereo not drawn), the Potency result in assay [1], in assay [4], in [5] and in [6] was “inactive” throughout.

For `O=C1c2c(O)cccc2Cc2cccc(O)c21`, the Potency entry in assay [1], in [2], in assay [5], in assay [7] and in assay [8] was “inactive” throughout.

As for `COc1ccc(OC(F)(F)F)cc1CN[C@H]1CCCN[C@H]1c1ccccc1`, the Potency result in assay [1] and in assay [4] was “inactive” each time. For the same molecule, the results for the Potency in [2], in [3] and in assay [5] were 61.1 µM (active), 54.5 µM (active) and 54.5 µM (active), respectively.

For `Nc1ccc([N+](=O)[O-])cc1O`, the Potency entry in assay [3] and in assay [8] was “inactive” each time. Further, in assay [5], the Potency is 30.6 µM (active).

For the molecule `C1CCC(C(CC2CCCCN2)C2CCCCC2)CC1` (stereo not drawn), the Potency result in assay [1], in assay [4] and in [6] was “inactive” each time. Also, the Potency in assay [5] was 29.8 µM (active).

On to `Cn1c(=O)c2c(ncn2C)n(C)c1=O`, for which the Potency entry in assay [3], in assay [4], in assay [5], in [6] and in assay [8] was “inactive” throughout.

On to `Cc1ncc([N+](=O)[O-])n1CCO`, for which the Potency result in [1], in assay [2], in assay [3], in [4], in [5] and in assay [6] was “inactive” each time. The Potency result in assay [7] and in assay [8] was “inactive” each time.

For `CN1[C@@H]2CC(OC(=O)[C@H](CO)c3ccccc3)C[C@H]1[C@@H]1O[C@@H]12` (stereo partly drawn), the Potency entry in assay [1], in assay [2], in [3], in assay [4], in assay [5] and in [7] was “inactive” in each case. The Potency result in [8] was “inactive”.

As for `CCN(Cc1c(F)cccc1Cl)c1c([N+](=O)[O-])cc(C(F)(F)F)cc1[N+](=O)[O-]`, the Potency entry in [1], in [2], in assay [3], in assay [5] and in assay [6] was “inactive” throughout. Besides, the Potency in [4] is 7.7 µM (active); in assay [8], 21.9 µM (active).

As for `C=C1CC[C@H](O)C/C1=C\C=C1/CCC[C@]2(C)[C@@H]([C@H](C)CCCC(C)C)CC[C@@H]12`, the Potency entry in [2], in [3] and in assay [4] was “inactive” each time. Moreover, the Potency in [7] is 19.2 µM (active); in [8], 38.5 µM (active).

As to `CN(C)CCOC(c1ccccc1)c1ccccc1`, the Potency result in assay [1], in assay [2], in assay [5], in assay [7] and in assay [8] was “inactive” throughout.

As to `C=C(C)C(=O)OCC(C)O` (stereo not drawn), the Potency entry in assay [1], in assay [2], in assay [3], in assay [4], in assay [5] and in assay [7] was “inactive” in each case. In addition, in [8], the Potency result is “inactive”.
